Assay [1] can be described thus: qHTS assay to identify small molecule agonists of the sonic hedgehog signaling (Shh) pathway (AID 1259368; calls by dose curve;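 also: NIH/3T3-derived 3T3Gli1-Luc cells carrying a stable Gli1-driven firefly luciferase reporter; series mostly up to about 92 µM; nearly all actives have a fitted effect of over 15% in size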). The method, boiled down:
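Luminescence was read after 30 min at room temperature with luciferase reagent. Before that, 3T3Gli1-Luc cells (NIH/3T3 clone, stable Gli1-Luc reporter; 2,000/well) were exposed to compounds for 24 hr at 37C, 5% CO2, compounds being added 4 hr post-plating.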
For orientation: Quantitative high-throughput screening tests each substance at several concentrations.

The target of assay [2] is Estrogen receptor beta (Homo sapiens) (UniProt Q92731). Kind of assay: qHTS assay to identify small molecule agonists of the estrogen receptor beta (ER-beta) signaling pathway (AID 1259377; active = well fitted activation curve with a large enough effect in the signal ratio in the repeat runs, not every such curve was filed as active; the % refers to the signal ratio). Put shortly:
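A UAS-controlled beta-lactamase reporter in ER-beta-UAS-bla HEK293T cells reports receptor activation. Compounds act for 16 hr at 37C in 2% charcoal-stripped serum, and a FRET substrate is read by fluorescence after 2 hours.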

For assay [3] the target is unchanged. Kind of assay: qHTS assay to identify small molecule antagonists of the estrogen receptor beta (ER-beta) signaling pathway (AID 1259378; active = well fitted inhibition curve with a large enough effect in the signal ratio in the repeat runs, not every such curve was filed as active; the % refers to the signal ratio). The method, boiled down: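 ER-beta-UAS-bla HEK293T cells in 2% charcoal-stripped FBS medium treated with compound plus 1nM final 17-beta-estradiol for 16 hr at 37C. Beta-lactamase reporter read by FRET substrate fluorescence after 2 hours at room temperature.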

A short description of assay [4]: qHTS assay to identify small molecule agonists of the androgen receptor (AR) signaling pathway in the presence of an antagonist - cell viability counter screen (AID 1259379).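 Also: MDA-kb2 human breast cancer cells carrying an MMTV luciferase reporter; series mostly up to about 92 µM; nearly all actives have a fitted effect of over 25% in size.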 The method, boiled down:
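Cytotoxicity counter-screen run in the same wells as the nilutamide-challenged (3.0 µM final) AR agonist assay in MDA-kb2 cells. Compounds tested at 15 concentrations for 16 h, 37 °C without CO2; CellTiter-Fluor fluorescence read.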

Assay [5] is described as follows: qHTS assay to identify small molecule antagonists of the estrogen receptor beta (ER-beta) signaling pathway - cell viability counter screen (AID 1259382). Also: series mostly up to about 92 µM; nearly all actives have a fitted effect of over 55% in size. Put shortly:
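Cytotoxicity was measured in the same wells by CellTiter-Glo luminescence after 30 min at room temperature. Cells were ER-beta-bla HEK293T in charcoal-stripped serum, given compound together with 1 nM E2 and incubated 16 h at 37C.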

Assay [6] can be described thus: qHTS assay to identify small molecule agonists of the estrogen receptor alpha (ER-alpha) signaling pathway in the presence of an antagonist - cell viability counter screen (AID 1259386). Also: series mostly up to about 92 µM; nearly all actives have a fitted effect of over 30% in size. The method, boiled down: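 Compounds tested at 15 concentrations for 22 h at 37C alongside 10.0nM (final) ICI-182,780 antagonist, in VM7Luc4E2 cells grown in phenol red-free, charcoal-stripped medium. Viability read by CellTiter-Fluor fluorescence after 1 h reagent incubation.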

In assay [7] the target is Progesterone receptor (Homo sapiens) (UniProt P06401). The experiment in a line: qHTS assay to identify small molecule agonists of the progesterone receptor (PR) signaling pathway (AID 1346784; calls by dose curve; also: nearly all actives have a fitted effect of over 30% in size; also: potency is read from the fitted curve at half-maximal effect). Put shortly: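 Agonist mode, quantitative HTS format in a HEK 293T line expressing a UAS-controlled beta-lactamase reporter; 16 hr compound exposure at 37C in 2% charcoal-stripped FBS, then LiveBLAzer B/G FRET fluorescence.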
Chain of Progesterone receptor (Homo sapiens) (P06401 whole entry, looked up): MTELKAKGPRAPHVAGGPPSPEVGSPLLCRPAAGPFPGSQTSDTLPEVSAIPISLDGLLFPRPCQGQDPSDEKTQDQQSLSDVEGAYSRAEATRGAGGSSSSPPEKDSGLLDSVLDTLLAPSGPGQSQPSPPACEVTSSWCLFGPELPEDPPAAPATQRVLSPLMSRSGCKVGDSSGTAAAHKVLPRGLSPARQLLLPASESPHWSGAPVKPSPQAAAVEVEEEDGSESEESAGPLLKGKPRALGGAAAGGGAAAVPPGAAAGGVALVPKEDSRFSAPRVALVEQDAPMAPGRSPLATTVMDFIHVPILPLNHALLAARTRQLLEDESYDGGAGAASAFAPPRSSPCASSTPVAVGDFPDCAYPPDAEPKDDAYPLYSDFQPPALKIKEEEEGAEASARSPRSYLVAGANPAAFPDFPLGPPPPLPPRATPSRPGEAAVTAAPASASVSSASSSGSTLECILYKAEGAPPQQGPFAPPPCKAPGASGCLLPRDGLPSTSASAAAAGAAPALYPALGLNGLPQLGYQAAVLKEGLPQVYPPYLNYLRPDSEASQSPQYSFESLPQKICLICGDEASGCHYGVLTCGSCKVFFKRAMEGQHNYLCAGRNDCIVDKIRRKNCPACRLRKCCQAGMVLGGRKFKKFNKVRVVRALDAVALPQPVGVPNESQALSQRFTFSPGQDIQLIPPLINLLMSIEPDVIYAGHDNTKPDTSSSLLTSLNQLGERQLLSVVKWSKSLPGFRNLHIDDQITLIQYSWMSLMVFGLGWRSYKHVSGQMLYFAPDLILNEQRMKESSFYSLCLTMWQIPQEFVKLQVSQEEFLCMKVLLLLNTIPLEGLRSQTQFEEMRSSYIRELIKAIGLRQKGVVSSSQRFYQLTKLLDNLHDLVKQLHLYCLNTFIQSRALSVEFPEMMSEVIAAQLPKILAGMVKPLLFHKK

Assay [8] has the same target. Kind of assay: qHTS assay to identify small molecule antagonists of the progesterone receptor (PR) signaling pathway (AID 1346795; active = well fitted inhibition curve with a large enough effect in the signal ratio in the repeat runs, not every such curve was filed as active; the % refers to the signal ratio). The method, boiled down:
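HEK293T PR-UAS-bla reporter cells in charcoal-stripped serum (2%) received compound after a 6 hr settling period, followed by R5020 agonist at 1 nM final; 16 hr incubation preceded the FRET substrate step and fluorescence measurement.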

A short description of assay [9]: qHTS assay to identify small molecule antagonists of the progesterone receptor (PR) signaling pathway - cell viability counter screen (AID 1346798). Also: nearly all actives have a fitted effect of over 50% in size. Also: potency is read from the fitted curve at half-maximal effect. Put shortly: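 Same-well multiplex: after 16 hr at 37C with compound and R5020 stimulation, HEK293T cells carrying a UAS-bla reporter received LiveBLAzer substrate (2 hr RT), then CellTiter-Glo (30 min RT) for luminescent viability.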

Assay [10] can be described thus: qHTS assay to identify small molecule agonists of the progesterone receptor (PR) signaling pathway - cell viability counter screen (AID 1346799; calls by dose curve; also: nearly all actives have a fitted effect of over 45% in size). The method, boiled down: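 Counter screen for cytotoxicity: compound-treated PR-UAS-bla HEK293T cells (16 hr, 37C, 5% CO2) were assayed with CellTiter-Glo, luminescence measured after 30 min at room temperature.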
Assay [11] is described as follows: qHTS assay to identify small molecule antagonists of the TGF-beta/Smad signaling pathway - cell viability counter screen (AID 1346824). Also: nearly all actives have a fitted effect of over 50% in size. The method, boiled down:
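SBE-bla HEK 293T cells, incubated overnight, then compound plus 0.25 ng/mL TGF-beta1 (stock added) for 5 hr at 37 C. Viability was read in the same wells by CellTiter-Glo luminescence after 30 min at room temperature.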

Assay [12] is described as follows: qHTS assay to identify small molecule agonists of the TGF-beta/Smad signaling pathway - cell viability counter screen (AID 1346829). Also: top concentration of the series differs between compounds; nearly all actives have a fitted effect of over 45% in size. Put shortly: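 CellTiter-Glo luminescence readout; SBE-bla HEK 293T cells, overnight plating, compound 5 hr at 37 C/5% CO2, then bla substrate 2 hr RT, then CellTiter-Glo 30 min RT.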
The nature of assay [13]: qHTS assay to identify small molecule agonists of the TGF-beta/Smad signaling pathway (AID 1346859; active = well fitted activation curve with a large enough effect in the signal ratio in the repeat runs, not every such curve was filed as active; the % refers to the signal ratio; also: series mostly up to about 77 µM). The method, boiled down:
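Smad-responsive beta-lactamase reporter cells (HEK 293T) received compounds from DMSO stocks after overnight attachment, were incubated 5 hr, then treated 2 hr with FRET substrate before dual-emission fluorescence measurement (405 nm excitation).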

Assay [14] addresses Thyrotropin-releasing hormone receptor (Homo sapiens) (UniProt P34981). Kind of assay: qHTS assay to identify small molecule antagonists of the thyrotropin-releasing hormone receptor (TRHR) signaling pathway (AID 1346877; active = well fitted inhibition curve with a large enough effect in the repeat runs, not every such curve was filed as active; also: series mostly up to about 51 µM). Put shortly: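 Antagonist mode: after a 5 min room-temperature compound exposure, cells were stimulated with 1 nM (final) TRH. Dye-loaded TRHR-HEK293 cells were used, and calcium-dependent fluorescence was followed for 3 min, with 15-point titrations run in triplicate.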

Assay [15] can be described thus: qHTS assay to identify small molecule agonists of the estrogen receptor beta (ER-beta) signaling pathway - cell viability counter screen (AID 1259380). Also: nearly all actives have a fitted effect of over 30% in size. Put shortly: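 Cell viability counter screen: CellTiter-Glo luminescence (30 min, room temperature) measured in the same wells as the beta-lactamase readout, after 16 hr compound exposure at 37C of ER-beta-bla HEK293T cells in 2% charcoal-stripped FBS medium.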

Assay [16] is described as follows: qHTS assay to identify small molecule agonists or antagonists of the thyroid stimulating hormone receptor (TSHR) signaling pathway - wild type cell line counter screen (AID 1259384; calls by dose curve). Put shortly:
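Wild-type Hek293 cells, 800/well, 18 h at 37C, then compound with Ro20-1724 for 30 min RT. cAMP by HTRF (cAMP-d2/anti-cAMP cryptate), 1 h RT, fluorescence read. 15 concentrations, triplicates.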

In assay [17] the target is Thyrotropin receptor (Homo sapiens) (UniProt P16473). Kind of assay: qHTS assay to identify small molecule antagonists of the thyroid stimulating hormone receptor (TSHR) signaling pathway (AID 1259385; calls by dose curve; also: nearly all actives have a fitted effect of over 20% in size). The method, boiled down: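 TSHR-HEK293 cells (800/well) plated 18 h, then compounds with Ro20-1724 and TSH at 1.5 ng/mL final, 30 min at room temperature. cAMP quantified by HTRF (cAMP-d2/anti-cAMP-cryptate, 1 h); 15 concentrations in triplicate.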
Chain of Thyrotropin receptor (Homo sapiens) (P16473 whole entry, looked up): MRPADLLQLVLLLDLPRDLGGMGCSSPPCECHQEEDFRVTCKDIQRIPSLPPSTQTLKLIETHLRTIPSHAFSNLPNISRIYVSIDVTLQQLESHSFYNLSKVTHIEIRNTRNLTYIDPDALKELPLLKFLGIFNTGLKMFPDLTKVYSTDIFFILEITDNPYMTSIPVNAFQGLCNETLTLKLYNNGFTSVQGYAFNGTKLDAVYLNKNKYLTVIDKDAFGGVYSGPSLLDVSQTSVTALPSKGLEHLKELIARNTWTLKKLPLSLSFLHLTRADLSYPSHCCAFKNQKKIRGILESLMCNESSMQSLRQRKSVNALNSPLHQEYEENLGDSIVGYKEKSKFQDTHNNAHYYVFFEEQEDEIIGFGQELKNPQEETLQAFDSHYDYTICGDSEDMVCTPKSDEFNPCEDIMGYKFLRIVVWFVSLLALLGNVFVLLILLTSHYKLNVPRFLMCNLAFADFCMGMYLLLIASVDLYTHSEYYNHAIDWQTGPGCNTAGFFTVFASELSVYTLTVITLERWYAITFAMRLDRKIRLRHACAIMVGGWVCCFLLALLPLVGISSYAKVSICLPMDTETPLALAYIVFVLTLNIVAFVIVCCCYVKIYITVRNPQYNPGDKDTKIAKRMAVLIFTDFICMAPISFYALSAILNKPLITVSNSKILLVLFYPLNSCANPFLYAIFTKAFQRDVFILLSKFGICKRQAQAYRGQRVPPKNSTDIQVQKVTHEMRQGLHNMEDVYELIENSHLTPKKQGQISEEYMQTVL

Assay [18] deals with Estrogen receptor (Homo sapiens) (UniProt P03372). Kind of assay: qHTS assay to identify small molecule agonists of the estrogen receptor alpha (ER-alpha) signaling pathway in the presence of an antagonist (AID 1259383; calls by dose curve; also: top concentration of the series differs between compounds; nearly all actives have a fitted effect of over 15% in size). Put shortly:
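Agonist-mode confirmation run in the presence of 10.0nM (final) ICI-182,780 antagonist. The reporter was ERE-driven luciferase in VM7Luc4E2 cells, grown in charcoal-stripped serum. Cells were exposed to 15-concentration compound series for 22hr, then ONE-Glo luminescence was read.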

For assay [19], the target named is Androgen receptor (Homo sapiens) (UniProt P10275). The experiment in a line: qHTS assay to identify small molecule agonists of the androgen receptor (AR) signaling pathway in the presence of an antagonist (AID 1259381; calls by dose curve; also: nearly all actives have a fitted effect of over 15% in size). Put shortly:
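Agonist-mode confirmation run against 3.0 uM final nilutamide: compounds titrated at 15 concentrations onto MDA-kb2 MMTV-luciferase reporter cells. Luminescence measured with ONE-Glo following 16 hr incubation, 37C, 0% CO2.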

Unmarked numbers belong to inactive results. Records with an inconclusive call do not appear. The source made the active and inactive calls. Unless noted, calls follow the shape of the dose curve; as a rule, active = well fitted curve in the direction sought with a large enough effect in the repeat runs; inconclusive = weak or mixed curves; inactive = no such curve, though single readings can be large; an effect the other way counts as inactive or inconclusive.

Chain of Thyrotropin-releasing hormone receptor (Homo sapiens) (P34981 whole entry, looked up): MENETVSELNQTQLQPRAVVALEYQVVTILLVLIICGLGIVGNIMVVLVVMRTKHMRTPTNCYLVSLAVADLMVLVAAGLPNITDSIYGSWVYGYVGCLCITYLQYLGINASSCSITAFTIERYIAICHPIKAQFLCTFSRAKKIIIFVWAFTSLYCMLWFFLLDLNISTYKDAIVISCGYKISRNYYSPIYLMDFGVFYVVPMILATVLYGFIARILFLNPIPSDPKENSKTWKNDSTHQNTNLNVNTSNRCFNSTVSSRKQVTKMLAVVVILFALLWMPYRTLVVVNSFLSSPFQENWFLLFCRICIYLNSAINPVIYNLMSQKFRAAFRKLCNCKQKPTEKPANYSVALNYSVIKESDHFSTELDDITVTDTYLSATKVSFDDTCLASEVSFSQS
Chain of Estrogen receptor beta (Homo sapiens) (Q92731 whole entry, looked up): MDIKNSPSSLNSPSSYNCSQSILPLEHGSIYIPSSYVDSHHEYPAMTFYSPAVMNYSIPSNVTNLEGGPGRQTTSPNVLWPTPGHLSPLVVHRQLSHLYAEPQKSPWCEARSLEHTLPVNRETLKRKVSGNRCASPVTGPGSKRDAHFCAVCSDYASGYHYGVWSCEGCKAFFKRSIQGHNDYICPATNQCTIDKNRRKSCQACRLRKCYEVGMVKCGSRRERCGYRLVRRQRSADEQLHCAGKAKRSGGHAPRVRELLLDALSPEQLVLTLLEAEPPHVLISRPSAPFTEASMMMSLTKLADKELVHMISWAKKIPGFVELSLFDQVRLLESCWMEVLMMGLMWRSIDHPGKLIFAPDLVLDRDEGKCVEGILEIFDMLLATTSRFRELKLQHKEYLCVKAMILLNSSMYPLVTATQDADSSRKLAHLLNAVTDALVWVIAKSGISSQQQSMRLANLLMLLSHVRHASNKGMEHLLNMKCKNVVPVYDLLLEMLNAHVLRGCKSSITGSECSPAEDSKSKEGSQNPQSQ
Chain of Estrogen receptor (Homo sapiens) (P03372 whole entry, looked up): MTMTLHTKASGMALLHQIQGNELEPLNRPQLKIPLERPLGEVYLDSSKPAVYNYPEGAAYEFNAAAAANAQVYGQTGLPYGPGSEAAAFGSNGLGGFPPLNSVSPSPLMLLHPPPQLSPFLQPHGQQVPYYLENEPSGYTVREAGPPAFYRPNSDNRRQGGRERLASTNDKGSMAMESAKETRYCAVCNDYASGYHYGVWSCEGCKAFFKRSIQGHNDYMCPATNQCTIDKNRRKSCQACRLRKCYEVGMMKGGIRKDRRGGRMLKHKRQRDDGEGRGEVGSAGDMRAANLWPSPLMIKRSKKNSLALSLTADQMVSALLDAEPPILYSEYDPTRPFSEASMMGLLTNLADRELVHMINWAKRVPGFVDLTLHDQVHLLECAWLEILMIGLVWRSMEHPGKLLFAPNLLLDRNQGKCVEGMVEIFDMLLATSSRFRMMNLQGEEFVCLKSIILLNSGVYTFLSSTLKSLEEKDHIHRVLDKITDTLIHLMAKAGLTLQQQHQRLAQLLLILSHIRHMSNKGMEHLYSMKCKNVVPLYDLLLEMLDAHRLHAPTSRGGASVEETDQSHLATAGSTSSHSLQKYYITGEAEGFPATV
Chain of Androgen receptor (Homo sapiens) (P10275 whole entry, looked up): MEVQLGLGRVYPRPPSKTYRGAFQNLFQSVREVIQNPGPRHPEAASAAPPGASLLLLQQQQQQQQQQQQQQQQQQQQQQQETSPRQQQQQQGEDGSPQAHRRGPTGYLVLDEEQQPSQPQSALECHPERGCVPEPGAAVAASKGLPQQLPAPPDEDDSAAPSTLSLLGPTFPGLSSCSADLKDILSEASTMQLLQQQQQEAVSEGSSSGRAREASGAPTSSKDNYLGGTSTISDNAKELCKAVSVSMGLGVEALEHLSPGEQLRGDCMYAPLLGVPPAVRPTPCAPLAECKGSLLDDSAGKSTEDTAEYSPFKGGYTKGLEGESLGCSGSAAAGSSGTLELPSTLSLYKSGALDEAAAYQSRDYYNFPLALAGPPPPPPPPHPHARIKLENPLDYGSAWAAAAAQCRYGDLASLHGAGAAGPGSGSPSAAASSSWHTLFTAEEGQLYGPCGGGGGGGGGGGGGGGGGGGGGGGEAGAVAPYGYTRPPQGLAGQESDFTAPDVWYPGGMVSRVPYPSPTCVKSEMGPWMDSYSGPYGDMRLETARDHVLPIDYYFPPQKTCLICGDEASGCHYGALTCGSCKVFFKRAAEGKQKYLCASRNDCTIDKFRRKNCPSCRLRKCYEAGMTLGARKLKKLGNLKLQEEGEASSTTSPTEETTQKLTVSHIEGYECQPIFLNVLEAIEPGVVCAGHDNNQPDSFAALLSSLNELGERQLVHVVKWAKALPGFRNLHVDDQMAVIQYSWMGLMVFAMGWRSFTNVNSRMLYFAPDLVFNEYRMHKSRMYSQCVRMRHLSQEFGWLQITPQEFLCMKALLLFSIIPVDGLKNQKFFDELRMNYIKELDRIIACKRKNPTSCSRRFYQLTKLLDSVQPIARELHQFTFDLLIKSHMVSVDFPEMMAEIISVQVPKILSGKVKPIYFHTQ

Regarding `CC1CCc2nccnc21` (centres undefined), the Potency entry in assay [1], in [2], in assay [3], in assay [4], in assay [5] and in [6] was “inactive” each time. The Potency entry in assay [7], in [8], in [9], in assay [10], in assay [12] and in [13] was “inactive” throughout. Also, the compound was called inactive in assay [11] and in [14].

`CC(C)Cc1ccc(CC(=O)O)cc1`: the Potency result in assay [1], in assay [2], in [4], in assay [15], in assay [5] and in assay [6] was “inactive” throughout. The Potency entry in assay [7], in assay [12] and in [13] was “inactive” in each case. For the same compound, the Potency in [9] was 29.8 µM (active). For the same compound, the compound was classed as inactive in assay [11] and in assay [14].

Consider `CC(=O)OCC(=O)[C@@]1(OC(C)=O)[C@@H](C)C[C@H]2[C@@H]3C[C@H](F)C4=CC(=O)C=C[C@]4(C)[C@@]3(F)[C@@H](O)C[C@@]21C`, for which the Potency result in [1], in assay [2], in [3], in [5], in assay [16] and in assay [17] was “inactive” throughout. In addition, the Potency result in assay [6], in [10] and in assay [12] was “inactive” throughout. Also, the Potency in assay [7] was 0.237 µM (active). In addition, in [11], the result was inactive.

As for `CC(CO)(CO)C(=O)O`, the Potency entry in assay [1], in [2], in assay [3], in [4], in [15] and in assay [18] was “inactive” in each case. The Potency result in [6], in assay [7], in assay [9], in [10], in assay [12] and in assay [13] was “inactive” in each case. Further, in assay [11], the compound was classed as inactive.

Consider `Cc1oc(=O)oc1COC(=O)[C@@H]1N2C(=O)[C@@H](NC(=O)[C@H](N)c3ccccc3)[C@H]2SC1(C)C`, for which the Potency result in assay [1], in assay [2], in [3], in [19], in assay [5] and in assay [18] was “inactive” throughout. Also, the Potency entry in [16], in [17], in [6], in [7], in [8] and in [10] was “inactive” throughout. Besides, the Potency result in [12] and in assay [13] was “inactive” in each case. For the same compound, in assay [14], the compound was called inactive.

As to `CCCCCCOC(=O)CCCCC`, the Potency entry in assay [1], in assay [2], in assay [3], in assay [4], in assay [5] and in [16] was “inactive” throughout. Besides, the Potency result in [17], in [6], in [7], in assay [8], in [9] and in assay [10] was “inactive” throughout. Further, the Potency result in assay [13] is “inactive”. Besides, the result in assay [11] and in [14] was inactive.

For the compound `CC1CCCO1` (centres undefined), the Potency entry in assay [1], in assay [2], in assay [3], in [4], in [15] and in [6] was “inactive” throughout. Besides, the Potency result in assay [7], in assay [9], in [10], in [12] and in assay [13] was “inactive” in each case. Further, the result in [11] and in assay [14] was inactive.

Consider `COc1cc(NC(C)CCCN)c2ncccc2c1` (centres undefined), for which the Potency entry in assay [1], in assay [2], in assay [3], in [4], in [5] and in assay [18] was “inactive” in each case. Besides, the Potency result in assay [16], in [17], in assay [7], in assay [8], in assay [9] and in [10] was “inactive” throughout. The Potency entry in [12] and in assay [13] was “inactive” throughout. The compound was called inactive in assay [11] and in assay [14].

The values above are taken from PubChem BioAssay (Tox21).
